Data as given in the supplement of paper PMC4466140.

The binders below were run against SpBzz1-D2 (assay: SPOT peptide array binding signal intensity (averaged, normalized) (arbitrary units (background-subtracted, floor 0; scale differs between SH3 domains)); higher = stronger binding of the SH3 domain to the peptide).
Experimental: (§1)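 GST-tagged SH3 domains from S. cerevisiae (Sc), A. gossypii (Ag), C. albicans (Ca) and S. pombe (Sp) were incubated at 10 ug/ml overnight at 4 C on cellulose SPOT membranes carrying 292 synthetic 15-mer peptides mined from the S. cerevisiae proteome (cysteines replaced by serines). Binding was detected with anti-GST antibody, HRP secondary and chemiluminescence, quantified with Genespotter, and reported as normalized spot intensities averaged over biological replicates.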

Q: NLKKRPPTAPQRKIS was tested. Which “SPOT peptide array binding signal intensity” value did it give?
A: 8.5

These binders were tested against SpCyk3 in the same assay as above.
Experimental: as §1

Q: With NLKKRPPTAPQRKIS as the binder, how does the “SPOT peptide array binding signal intensity” value read?
A: ≤ 0

What follows are binders tested against SpHof1 in the same assay as above.
Experimental: as §1

Q: With NLKKRPPTAPQRKIS as the binder, how does the “SPOT peptide array binding signal intensity” value read?
A: 192

The binders below were run against SpHof1-2 in the same assay as above.
Experimental: as §1

Q: Which “SPOT peptide array binding signal intensity” value does the source give for NLKKRPPTAPQRKIS here?
A: 12.8

What follows are binders tested against SpHof1-3 in the same assay as above.
Experimental: as §1

Q: How did the “SPOT peptide array binding signal intensity” value turn out when NLKKRPPTAPQRKIS was run?
A: 77.2

The binders below were run against SpHse1 in the same assay as above.
Experimental: as §1

Q: With NLKKRPPTAPQRKIS as the binder, how does the “SPOT peptide array binding signal intensity” value read?
A: 1160

Each binder was assayed against SpLsb1 in the same assay as above.
Experimental: as §1

Q: With NLKKRPPTAPQRKIS as the binder, how does the “SPOT peptide array binding signal intensity” value read?
A: 9

These binders were tested against SpLsb4 in the same assay as above.
Experimental: as §1

Q: How did the “SPOT peptide array binding signal intensity” value turn out when NLKKRPPTAPQRKIS was run?
A: 2350

These binders were tested against SpMyo1 in the same assay as above.
Experimental: as §1

Q: For NLKKRPPTAPQRKIS, which “SPOT peptide array binding signal intensity” value is on record?
A: 10.2

The binders below were run against SpNbp2 in the same assay as above.
Experimental: as §1

Q: For NLKKRPPTAPQRKIS, which “SPOT peptide array binding signal intensity” value is on record?
A: 303

These binders were tested against SpPex13 in the same assay as above.
Experimental: as §1

Q: For NLKKRPPTAPQRKIS, which “SPOT peptide array binding signal intensity” value is on record?
A: 6

These binders were tested against SpRvs167 in the same assay as above.
Experimental: as §1

Q: With NLKKRPPTAPQRKIS as the binder, how does the “SPOT peptide array binding signal intensity” value read?
A: 539

These binders were tested against SpSla1-D1-D2 in the same assay as above.
Experimental: as §1

Q: For NLKKRPPTAPQRKIS, which “SPOT peptide array binding signal intensity” value is on record?
A: 13

These binders were tested against SpSla1-D3 in the same assay as above.
Experimental: as §1

Q: NLKKRPPTAPQRKIS was tested. Which “SPOT peptide array binding signal intensity” value did it give?
A: 6
